Test results as given in ChEMBL document CHEMBL3988442, “University of Dundee, Small-Polar-MMV Screening Library” (2021).

target: T1, Aspartate--tRNA(Asp/Asn) ligase (Mycobacterium tuberculosis (strain ATCC 25618 / H37Rv)) (UniProt P9WFW3); test: Assay for Asp RNA synthetase-1 from Mycobacterium tuberculosis; format: functional; design: scale not given: in the data most compounds retested in dose-response had high values; conditions: 30 µM
T1 sequence (whole entry): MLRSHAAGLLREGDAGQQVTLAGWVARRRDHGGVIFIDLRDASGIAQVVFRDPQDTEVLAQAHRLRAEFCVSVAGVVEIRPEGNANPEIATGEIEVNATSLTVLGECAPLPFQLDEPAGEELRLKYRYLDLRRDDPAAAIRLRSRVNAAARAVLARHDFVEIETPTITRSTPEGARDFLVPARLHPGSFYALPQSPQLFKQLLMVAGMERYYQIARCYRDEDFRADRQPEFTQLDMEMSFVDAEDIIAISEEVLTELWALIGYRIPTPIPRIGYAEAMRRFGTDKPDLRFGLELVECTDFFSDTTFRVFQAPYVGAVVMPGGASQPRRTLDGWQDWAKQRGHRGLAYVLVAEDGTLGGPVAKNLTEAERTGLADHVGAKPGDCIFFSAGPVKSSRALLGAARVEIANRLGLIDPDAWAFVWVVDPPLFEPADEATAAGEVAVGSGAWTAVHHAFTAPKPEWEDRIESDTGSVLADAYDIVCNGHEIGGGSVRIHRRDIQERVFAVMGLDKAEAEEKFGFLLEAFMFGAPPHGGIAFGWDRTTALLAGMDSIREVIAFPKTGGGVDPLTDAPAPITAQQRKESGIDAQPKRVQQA

With CCn1cnnc1C1CCN(C(=O)COc2ccccc2)CC1 as the compound, how does the Percent Effect read?
The Percent Effect was -1.18%.

Which Percent Effect does the source give for CC(C)NS(=O)(=O)c1cc(C(=O)O)cc(-c2ccccc2CN(C)C)c1 here?
The Percent Effect was 1.25%.

COc1cc(CNCc2ccc(C(C)O)cc2)cc2c1OCO2 (stereo not given) was tested. Which Percent Effect did it give?
Its Percent Effect is -6.24%.

With Cc1cc(C)c(OCC(=O)NS(=O)(=O)c2c(C)noc2C)c(C)c1 as the compound, how does the Percent Effect read?
The Percent Effect was -3.08%.

Which Percent Effect does the source give for Cc1ncc(-c2ccnc(N3CCCCC3)n2)c(=O)[nH]1 here?
Its Percent Effect is -2.84%.

With O=C(CSCC1CC1)N1CCCC(c2nccn2Cc2ccncc2)C1 (stereo not given) as the compound, how does the Percent Effect read?
The Percent Effect was -7.86%.

For CN(Cc1ccccc1)C(=O)c1nc(S(C)(=O)=O)n2ccccc12, which Percent Effect is on record?
Its Percent Effect is -4.08%.

With Cc1nc(COC[C@@H]2CCC[C@@]23CNCCO3)cs1 as the compound, how does the Percent Effect read?
Its Percent Effect is 19.4%.

For Cc1ccc(CNCc2nnc3n2CC(C(F)(F)F)CC3)cc1 (stereo not given), which Percent Effect is on record?
Its Percent Effect is -6.08%.

CCc1nc(C(=O)N2CCCC2)nn1-c1ccccc1Cl was tested. Which Percent Effect did it give?
Its Percent Effect is -1.24%.

With O=C(Cc1cccc(Cl)c1)N[C@@H]1CCNC[C@H]1O as the compound, how does the Percent Effect read?
The Percent Effect was -3.06%.

Which Percent Effect does the source give for CCN(Cc1ccc2c(c1)OCO2)C(=O)CCc1c(C)nc(C)[nH]c1=O here?
The Percent Effect was -2.63%.

How did the Percent Effect turn out when Cn1cccc1C(=O)N1CCCC2(CCCN2Cc2cccnc2)C1 (stereo not given) was run?
Its Percent Effect is 7.03%.

Which Percent Effect does the source give for Cc1cnn(C2CCCN(C(=O)CCCOc3cccc(F)c3)C2)c1 (stereo not given) here?
Its Percent Effect is -4.03%.

For CCCc1nc(C(C)(C)NC(=O)C2CC(=O)N(CC3CC3)C2)no1 (stereo not given), which Percent Effect is on record?
Its Percent Effect is 3.35%.

For Cc1ccc(C(=O)N2CCCS2(=O)=O)cc1Cl, which Percent Effect is on record?
The Percent Effect was -5.6%.

Which Percent Effect does the source give for COCCn1ccc(=O)c(OCC(=O)Nc2cccc(C(C)=O)c2)c1C here?
The Percent Effect was -4.27%.

Which Percent Effect does the source give for O=C(NC1(c2cccc(F)c2)CCOCC1)c1cc[nH]n1 here?
Its Percent Effect is 3.45%.

How did the Percent Effect turn out when Cn1cnnc1C1CCCN(C(=O)c2ccccc2Cl)C1 (stereo not given) was run?
The Percent Effect was 1.15%.

How did the Percent Effect turn out when C1CCCN(c2nc(C3CC3)ns2)CC1 was run?
The Percent Effect was -2.7%.

How did the Percent Effect turn out when CCc1c(C)nc2n(c1=O)CC(C(=O)Nc1nccs1)CS2 (stereo not given) was run?
Its Percent Effect is -3.8%.

With CCOCC1CN(C(=O)c2cscn2)Cc2nnn(CC3CC3)c21 (stereo not given) as the compound, how does the Percent Effect read?
Its Percent Effect is -4.51%.

With COc1ccc(-c2csc(N)c2C#N)cc1OC as the compound, how does the Percent Effect read?
The Percent Effect was 3.46%.

Which Percent Effect does the source give for Cc1cnn(CCNCc2csc(-c3ccc4c(c3)OCO4)n2)c1 here?
The Percent Effect was 1.41%.

Which Percent Effect does the source give for CN1CCc2cc(C(CNS(=O)(=O)c3cccs3)N3CCCC3)ccc21 (stereo not given) here?
The Percent Effect was -0.102%.

c1cnn(CC2CN(Cc3noc(C4CC4)n3)CCO2)c1 (stereo not given) was tested. Which Percent Effect did it give?
The Percent Effect was 0.485%.

How did the Percent Effect turn out when Cc1cc(NC(=O)NCC(C)N2CCc3ccccc32)no1 (stereo not given) was run?
The Percent Effect was 2.59%.

Which Percent Effect does the source give for CN(Cc1ccccc1)CC1(O)CCCN(CC(C)(C)C)C1=O (stereo not given) here?
The Percent Effect was -7.46%.

How did the Percent Effect turn out when CCNC(c1cccnc1)c1cc(C)cc(C)c1 (stereo not given) was run?
The Percent Effect was -2.55%.

With O=C(Cc1ccc(F)cc1)N1CCn2cc(Cn3cccn3)nc2C1 as the compound, how does the Percent Effect read?
Its Percent Effect is 5%.

Which Percent Effect does the source give for Cn1cc(CN2CCC3(C2)CN(Cc2ccsc2)C3)cn1 here?
The Percent Effect was 1.9%.

How did the Percent Effect turn out when COc1cccc(CN2CCCC(Nc3cccc(F)c3)C2)c1O (stereo not given) was run?
Its Percent Effect is -1.31%.

For CCn1c(C)cc(C(=O)N2CCCC(n3nc(C)nc3C)C2)c1C (stereo not given), which Percent Effect is on record?
Its Percent Effect is -4.26%.

CC(C)CCN1CCN(Cc2nc(C3CC3)no2)CC1 was tested. Which Percent Effect did it give?
The Percent Effect was 0.0141%.

For Cc1cc(CN2Cc3ccccc3CC2c2nnc(C)o2)on1 (stereo not given), which Percent Effect is on record?
Its Percent Effect is -0.894%.

For CN(C)C(=O)N1CCC2(CCCN(Cc3cnn(C)c3)C2)C1 (stereo not given), which Percent Effect is on record?
The Percent Effect was -0.168%.

With Cc1nn(C)c(N2CCOCC2)c1CNC1CCN(C(C)(C)C)CC1 as the compound, how does the Percent Effect read?
Its Percent Effect is -0.171%.

For CCCN1CCCn2nc(CNS(=O)(=O)c3ccc(C)cc3)cc2C1, which Percent Effect is on record?
Its Percent Effect is -1.38%.

For Cc1ccc(CNC(=O)CCSCc2csc(C)n2)cn1, which Percent Effect is on record?
The Percent Effect was -3.37%.

Which Percent Effect does the source give for O=C(NCCNC(=O)c1scnc1Cl)c1ccccc1 here?
Its Percent Effect is 2.84%.
